A short description of test [1]: liver-stage malaria parasite growth inhibition, primary screen, cell-based, HepG2, luciferase luminescence, HepG2 viability (AID 624349; in the data active = parasite load remaining mostly below about 12%, no sharp cut-off; inactive = mostly above about 10%;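 also: 100% = mean of DMSO negative control wells on the same plate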). The note with it: P. berghei liver stage in HepG2, luciferase luminescence, concentration not given here; parasite load remaining: stronger effect = lower value; viability: measured here: HepG2 viability without parasites.
Test [2] in a line: sensitizers of A549 cells to miR-34 induction, primary screen, imaging, A549 dox-inducible miR-34, nuclei and caspase counts (AID 1347080). The conditions noted are these: A549 miR-34 inducible, Hoechst nuclei count, 48 h.
A short description of test [3]: survival rescue of mitochondrial mutant cells in low glucose, primary screen, MELAS cybrids, Rieske KO mouse fibroblasts, CellTiter-Glo (AID 1508586;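 active = mean z-score across replicates of 1.96 or higher in either the MELAS or the Rieske mutant cell line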;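 also: z relative to plate mean and SD of compound and empty wells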). For orientation: In ATP-based viability assays light output follows the ATP content of the culture.
In test [4] the target is NAD(+) hydrolase SARM1 (Homo sapiens) (UniProt Q6SZW1). Description: SARM1 TIR NADase inhibitors, cell lysate, NAD-Glo luminescence (AID 1508614;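 active = compound whose remaining NAD level is above about 45 nM, limit read from the data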;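 also: higher remaining NAD means stronger inhibition of SARM1 NADase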). The note with it: SAM-TIR HEK293T lysate NADase, at 1 µM, stronger effect = higher value.
Sequence of NAD(+) hydrolase SARM1 (Homo sapiens) (Q6SZW1 whole entry, looked up): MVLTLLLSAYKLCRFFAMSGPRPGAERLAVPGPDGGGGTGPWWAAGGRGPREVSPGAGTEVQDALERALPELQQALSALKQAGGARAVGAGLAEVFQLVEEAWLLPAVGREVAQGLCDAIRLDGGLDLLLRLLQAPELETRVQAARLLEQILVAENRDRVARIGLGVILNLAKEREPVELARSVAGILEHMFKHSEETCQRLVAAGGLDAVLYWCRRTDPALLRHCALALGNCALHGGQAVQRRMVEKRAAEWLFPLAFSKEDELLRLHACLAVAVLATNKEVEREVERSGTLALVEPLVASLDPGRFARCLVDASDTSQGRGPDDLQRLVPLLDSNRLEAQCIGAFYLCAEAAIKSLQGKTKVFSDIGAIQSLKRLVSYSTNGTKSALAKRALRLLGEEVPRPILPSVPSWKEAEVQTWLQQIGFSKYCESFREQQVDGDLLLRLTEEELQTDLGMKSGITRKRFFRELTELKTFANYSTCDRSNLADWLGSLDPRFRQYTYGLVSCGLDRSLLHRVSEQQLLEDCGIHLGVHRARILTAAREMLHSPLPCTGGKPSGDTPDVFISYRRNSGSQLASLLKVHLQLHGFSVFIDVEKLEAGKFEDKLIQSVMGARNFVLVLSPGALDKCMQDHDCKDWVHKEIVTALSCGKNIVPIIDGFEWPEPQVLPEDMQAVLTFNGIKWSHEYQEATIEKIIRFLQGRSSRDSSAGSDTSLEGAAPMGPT
Test [5] in a line: viability rescue of complex I mutant cybrids, primary screen, cell-based, galactose medium, ATP luminescence (AID 1645843;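 active = z-score of at least 1.8 in each of two replicates, scored against plate mean and spread of sample wells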;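 also: positive z means more ATP and so rescue of galactose-driven cybrid death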). The conditions noted are these: complex I mutant cybrid cells, 72 h, stronger effect = higher value.
[6] abbreviates: stronger effect = lower value, cell number ratio, induced over uninduced.
Where [7] appears, read: measured here: relative caspase fold change +Dox/-Dox.
Setting [8] is: measured here: total cells with miR-34 induction, stronger effect = lower value.
[9] abbreviates: measured here: total cells without miR-34 induction.
The mark [10] stands for this setting: MELAS cybrid survival, CellTiter-Glo 48 h, stronger effect = higher value.
Setting [11] is: Rieske KO mouse fibroblast survival, CellTiter-Glo 72 h.

Activity calls are given as the source filed them.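 The calls were made as follows, unless noted: active = compounds whose cell count with miR-34 switched on is under 0.7 times the count with it off; inactive = the rest.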

Turning to `CO/N=C(\C(=O)N[C@@H]1C(=O)N2C(C(=O)O)=C(C[N+]3(C)CCCC3)CS[C@H]12)c1csc(N)n1`, in test [1], the parasite load remaining was 85.4% (inactive). Moreover, the viability (commonly a read-out of living cells in per cent, often relative to untreated cells) in test [1] was found to be 76.2%. Also, the figures for the fold change in test [2] (setting [6]) and in test [2] (setting [7]) were 0.925 (inactive) and 0.702, respectively. The cell count stood at 8990 in test [2] (setting [8]) and 9720 in test [2] (setting [9]). Moreover, the z-score in test [3] (setting [10]) is -1.62 (inactive); in test [3] (setting [11]) it was -0.496. Moreover, the remaining NAD in test [4] was 10 nM (inactive).
As for `NC[C@H]1O[C@H](O[C@H]2[C@H](O)[C@@H](O[C@H]3O[C@H](CO)[C@@H](O)[C@H](N)[C@H]3O)[C@H](N)C[C@@H]2N)[C@H](O)[C@@H](O)[C@@H]1O`, the parasite load remaining in test [1] was 178% (inactive). The viability in test [1] stood at 108%. The values for the fold change in test [2] (setting [6]) and in test [2] (setting [7]) were 0.854 (inactive) and 1.26, respectively. Also, the cell count in test [2] (setting [8]) was found to be 8420; in test [2] (setting [9]), 9860. Besides, the values for the z-score in test [3] (setting [10]) and in test [3] (setting [11]) were -0.387 (inactive) and -0.145, respectively. For the same compound, in test [4], the remaining NAD is 10 nM (inactive).
Take `CC(C)[N+]1(C)[C@@H]2CC[C@H]1CC(OC(=O)C(CO)c1ccccc1)C2` (stereo partly drawn): the parasite load remaining in test [1] was 74.8% (inactive). Moreover, the viability in test [1] turned out to be 106%. Besides, the results for the fold change in test [2] (setting [6]) and in test [2] (setting [7]) were 0.879 (inactive) and 1.21, respectively. For the same compound, the cell count in test [2] (setting [8]) is 10100; in test [2] (setting [9]), 11500. Further, the z-score is -0.791 (inactive) in test [3] (setting [10]), -0.158 in test [3] (setting [11]) and 0.555 (inactive) in test [5]. Further, the remaining NAD in test [4] was 10 nM (inactive).

For the origin of these results see PubChem BioAssay.
